CHO-K1 Ca PAM: M1 PAM counterscreen hit in parental CHO-K1 cells; ATP EC20, Fluo-8 calcium fluorescence; 0% at ATP EC20, 100% at ATP max; activation, % at 3 µM; 0.02% of 360,000 active; AID 602247;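 active means activation above the run cutoff, the mean activation of all test compounds plus 3 SD, cut at about 40% in these data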;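 further: peak over basal fluorescence ratio in a 140 s read after ATP addition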
CHRM4 antagonist: blocks acetylcholine activation of human M4 receptor | CHO-hM4 cells, ACh EC80, Fluo-8 calcium fluorescence | P08173 | 0.73% of 360,000 active | AID 624125 | inhibition, % at 3 µM;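 active means inhibition above its plate's cutoff, the mean inhibition of sample wells plus 3 SD, cut at about 27% in these data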
Target sequence (P08173 whole entry, looked up): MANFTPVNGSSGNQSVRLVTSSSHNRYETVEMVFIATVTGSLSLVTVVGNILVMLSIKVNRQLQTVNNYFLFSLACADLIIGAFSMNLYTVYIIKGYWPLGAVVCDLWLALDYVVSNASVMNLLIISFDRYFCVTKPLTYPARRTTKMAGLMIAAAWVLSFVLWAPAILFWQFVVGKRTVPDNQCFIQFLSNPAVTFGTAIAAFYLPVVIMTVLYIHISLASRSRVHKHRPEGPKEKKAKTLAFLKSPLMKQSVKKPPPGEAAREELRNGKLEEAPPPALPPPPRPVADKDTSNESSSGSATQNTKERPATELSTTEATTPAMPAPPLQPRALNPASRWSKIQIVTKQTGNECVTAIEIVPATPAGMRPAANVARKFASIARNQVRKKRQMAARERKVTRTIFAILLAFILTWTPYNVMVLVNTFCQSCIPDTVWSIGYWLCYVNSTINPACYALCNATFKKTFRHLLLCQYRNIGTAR
CHO-K1 Ca antag: nonselective inhibitor or artifact in parental CHO-K1 cells; 0.6% of 360,000 active; inhibition, % at 3 µM; ATP-induced calcium, Fluo-8 fluorescence; AID 602250;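 active means inhibition above a per-plate cutoff, the plate's mean sample inhibition plus 3 SD, cut at about 24% in these data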
CHRM4 PAM: CHRM4 positive allosteric modulation. P08173. CHO-K1 hM4/Gqi5, Fluo-8 calcium fluorescence, ACh EC20; 0% = ACh EC20, 100% = maximal ACh. activation, % at 3 µM. 0.4% of 360,000 active. AID 624126;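 active means activation above its plate's cutoff, the mean activation of sample wells plus 3 SD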
M1 ag parental: nonselective activator or artifact in parental CHO-K1 cells | Fluo-8 calcium fluorescence; scaled to maximal ATP response, vehicle zero | activation, % at 3 µM | 0.48% of 360,000 active | AID 602248; in the data active means activation above about 15%;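 further: untransfected CHO-K1 host cells lacking M1 receptor as counterscreen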
CHRM4 agonist: agonists of human muscarinic M4 receptor (CHRM4); AID 624127; CHO-K1 hM4/Gqi5, Fluo-8 calcium fluorescence; vehicle 0%, full acetylcholine response 100%; activation, % at 3 µM; P08173; 0.14% of 360,000 active;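 active means activation above the run mean over all test wells plus 3 SD, cut at about 32% in these data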;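 further: peak over basal fluorescence ratio per well then scaled between controls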
A number is an active result; . = inactive; / = not tested or not shown. The list is not random: actives were taken first. Their share in the collection is about 2%.

SMILES	CHO-K1 Ca PAM	CHRM4 antagonist	CHO-K1 Ca antag	CHRM4 PAM	M1 ag parental	CHRM4 agonist
NC(=O)c1nsc(C(=O)N(Cc2ccco2)C(C(=O)NCc2ccccc2)c2ccc(O)cc2)c1N (centres undefined)	.	.	.	.	.	.
CC1CC2(C)C(=CC1=O)CCC1C2C(O)CC2(C)C1CCC2(O)C(=O)CO (centres undefined)	.	.	.	.	.	.
O=C(Nc1ccccc1C(=O)O)c1cccc(NC(=O)c2ccc(Br)o2)c1	.	.	.	18	.	.
OC(CNCCC1C=Nc2ccccc21)Cn1c2ccc(Cl)cc2c2cc(Cl)ccc21 (centres undefined)	.	36.6	.	.	.	.
CN1CCN(C2Cc3cc(F)ccc3Sc3ccc(Cl)cc32)CC1 (centres undefined)	.	84.4	.	.	.	.
O=C(COc1ccc(Br)cc1)NCCCNC(=O)c1ccncc1	.	.	.	.	.	.
Cc1cc(C(=O)CSc2nnc(-c3ccccc3)n2-c2ccccc2)c(C)n1-c1ncn[nH]1	.	.	.	25.9	.	.
O=C(NCc1ccccn1)C1CCCN(S(=O)(=O)c2cc(Cl)ccc2Cl)C1 (centres undefined)	.	.	.	.	.	.
CCN1C(Nc2ccccc2)=NC[C@@H]1CC(C)C	.	.	.	.	.	.
CC1CC(C)CN(C(=O)c2cc(-c3ccncc3)nc3ccccc23)C1 (centres undefined)	.	.	.	.	.	.
CCCCN(C=O)c1c(CC)nc2ccc(C(=O)NCCOc3ccc(OC)cc3)cn12	.	.	.	.	.	.
COc1ccc(C(=O)NCc2ccco2)cc1S(=O)(=O)NC1CC1	.	.	.	.	.	.
COc1ccc(C(=O)NCCS(=O)(=O)NCc2ccc(F)cc2)cc1	.	.	.	.	.	.
COc1ccc(N=C2S/C(=C\c3ccc(N4CCOCC4)o3)C(=O)N2CCc2c[nH]c3ccccc23)cc1	.	45	.	.	.	.
Cc1ccc2c(c1)nnn2C1CCN(S(C)(=O)=O)CC1	.	.	24	.	.	.
COc1ccc(C)cc1NC(=O)CCN1CC(C)OC(C)C1 (centres undefined)	.	.	.	20	.	.
COC(=O)C1C2CCC(C2)C1C(=O)OCC(=O)c1ccc(C)cc1 (centres undefined)	.	.	27	.	.	.
Cc1ccc(NC(=O)CCC(=O)OCC(=O)c2ccc(Oc3ccc([N+](=O)[O-])cc3)cc2)c(C)c1	.	.	30	.	.	.
CCc1cccc(C)c1NC(=O)C1=C(C(=O)O)CCCC1	.	27.8	.	.	.	.
Cc1ccc(S(=O)(=O)N(Cc2cccc(Cl)c2)C(=O)N2CCN(C)CC2)cc1	.	.	.	.	.	.
c1ccc(-c2nn3nnnc3c3ccccc23)cc1	.	.	.	.	.	.
Cc1cc(C)cc(NS(=O)(=O)c2cc(Br)cnc2N)c1	.	.	.	.	.	.
O=c1cc(CO)[nH]nc1CO	.	.	.	.	.	.
CCN(CC)CC#CCC(O)(c1ccccc1)c1ccc(Br)cc1 (centres undefined)	.	30	.	.	.	.
Cc1cc(C)n(-c2nnc(C)n2/N=C/c2cc(Br)ccc2OCc2ccccc2)n1	.	26	.	.	.	.
SMILES	CHO-K1 Ca PAM	CHRM4 antagonist	CHO-K1 Ca antag	CHRM4 PAM	M1 ag parental	CHRM4 agonist
O=C1CSC(c2ccccc2F)N1c1ccccc1 (centres undefined)	.	.	.	.	.	37.1
Fc1ccc(-n2nnc(-c3cccnc3)n2)cc1	.	.	.	.	.	.
N#Cc1c(-c2cccs2)cc(-c2cccs2)[nH]c1=O	40	.	.	.	.	.
COc1ccc(S(=O)(=O)N(C)C)cc1NC(=O)c1ccc2c(c1)NC(=O)C(C)S2 (centres undefined)	.	.	.	.	.	.
COc1ccc(-c2csc(N(CCCN(C)C)C(=O)c3ccc(C(C)(C)C)cc3)n2)cc1	.	.	.	.	.	.
CCN1CCN(S(=O)(=O)c2cccc3nsnc23)CC1	.	.	.	.	.	.
CCC(=O)c1ccc(OCC(=O)Nc2cccc(S(=O)(=O)N(C)c3ccccc3)c2)cc1	.	29	.	.	17	.
CN(Cc1ccccc1)C(=O)C1CCCN1S(=O)(=O)c1ccc(Cl)cc1 (centres undefined)	.	.	.	.	.	.
COC(=O)c1ccc(CN2C(=O)NC(Cc3c[nH]c4ccccc34)C2=O)cc1 (centres undefined)	.	.	.	.	15	.
Cc1csc2c(N3CCN(C(=S)Nc4ccc(C(F)(F)F)cc4)CC3)ncnc12	.	.	28	.	.	.
Cc1ccccc1-c1nc(NCCN(C)C)nc2ccsc12	.	56	.	.	.	.
O=c1c2ccccc2n2c(-c3cccc(F)c3)nnc2n1Cc1ccccc1	.	.	.	21	.	.
OCCN1CCN(CC(O)COc2ccc(C34CC5CC(CC(C5)C3)C4)cc2)CC1 (centres undefined)	.	.	.	.	.	.
CCOc1cc(/C=C2\CCCc3c2nc2ccccc2c3C(=O)O)ccc1OC	.	.	.	.	.	44
COc1ccc(Cc2c(-c3cccc(Cl)c3)nc3cc(C)c(Br)c(C)n23)c(C)c1	.	.	.	.	.	.
O=C(Nc1cccc(Br)c1)C1CCCC1	.	.	.	14	.	.
CC1CCC2(CC1)NC(=O)N(CC(=O)Nc1cccnc1Cl)C2=O (centres undefined)	.	.	.	.	.	.
O=C(Nc1ccc(Cl)cc1)Nc1ccccc1C(=O)NCc1ccco1	.	.	.	.	.	.
CN(C)S(=O)(=O)c1ccc2oc(SCC(=O)c3c(N)n(C4CC4)c(=O)[nH]c3=O)nc2c1	.	.	.	.	20	.
CC1(c2ccc(OC(F)F)cc2)NC(=O)N(CC(=O)Nc2ccc3[nH]c(=O)[nH]c3c2)C1=O (centres undefined)	.	.	.	.	.	.
CCCCCCCC[n+]1cccc2c3ccccc3ccc21	.	65	.	.	.	.
CC1CC(C)CN(S(=O)(=O)c2cccc3nsnc23)C1 (centres undefined)	.	.	.	21	.	.
CC1=C(C)CS(=O)N(S(=O)(=O)c2ccccc2)C1 (centres undefined)	.	.	.	.	.	.
COC(=O)CSc1nc2c(cnn2-c2ccc(Cl)cc2)c(=O)[nH]1	.	.	.	.	.	.
COc1cc2c(cc1OC)CN(C(=S)Nc1ccccc1Cl)CC2	.	.	.	.	16.7	.
Cc1cc(C)cc(NC(=O)c2nnn(Cc3cc(C)ccc3C)c2N)c1	.	.	.	.	.	32.4
COc1cc2c(cc1OC)CN(C(=O)c1ccc(N3CCCC3)c([N+](=O)[O-])c1)CC2	.	.	.	.	.	.

Screening data (PubChem)
